# Data taken from ChEMBL document CHEMBL4513216, “Probing the Open Global Health Chemical Diversity Library for Multistage-Active Starting Points for Next-Generation Antimalarials” (ACS Infect Dis, 2020).
# Hit rate of the full screen: of about 68,000 compounds, about 2,700 (4%) showed an effect of 50% or more. Many of the other results were omitted from the sample, so strong results are more common in it than they were.
# Tested on: Plasmodium berghei
# Assay: Screen against P. berghei liver stage (PbLuc), transformed with Luciferase, at 2uM
# Type: functional, HepG2
# Details: tested at 2 uM
row,SMILES,INHIBITION
1,COCCNS(=O)(=O)c1ccc(Cl)c(C(=O)N(C)Cc2sccc2C)c1,64.37%
2,CN1CCN(C)C2(CCN(Cc3ccc(C4CCCCO4)o3)CC2)C1 (stereo not given),-6.27%
3,CC(c1ccc(-c2cnc(N)nc2)cc1)N1CCOCC1 (stereo not given),41.78%
4,CN(CCO)C1CCN(c2ncc3c(n2)CCN3c2ccccc2)CC1,15.84%
5,CNC(=O)CCNC(=O)c1ccccc1N1CCOCC1,-23.9%
6,Nc1nc2c(c(N3CCCC(OCc4ccccn4)C3)n1)CCNCC2 (stereo not given),-24.7%
7,Cn1cnc2c1CCN(CCCOc1ccc(C#N)cc1)C2,40.29%
8,CNc1[nH]nc(N)c1C(=O)Nc1ccccc1,0.86%
9,CC(C)c1nn(C)c(N(C)C)c1CNC1CCN(CC2CC2)CC1,10.61%
10,COc1cc(CN2CCCCCC2c2cccs2)cc(OC)c1OC (stereo not given),11.24%
11,CCCN1CCC(C(=O)NCCN(CC)c2ccccc2C)CC1,-5.9%
12,CCSc1nc(N)c(NC(=O)c2ccc(C)cc2)c(=O)[nH]1,7.1%
13,O=C(c1ccc(S(=O)(=O)NCC(F)F)cc1)N1CC[C@H]2CNC[C@H]21,26.74%
14,CCc1[nH]c2c(CNC(=O)C3CNC(=O)C3)cc(C)cc2c1C (stereo not given),53.05%
15,COc1cccc(CC2(C(=O)O)CCN(c3nccs3)CC2)c1,50.59%
16,O=C(CCO)N1C[C@H]2CN(c3ccccc3)C(=O)[C@H]2C1,54.01%
17,O=c1c(NCCNCCO)c(N2CCN(c3ccccc3)CC2)c1=O,-11.72%
18,CN(Cc1ccccc1-n1cccn1)c1nc(N)nc2c1CCNCC2,5.86%
19,OCc1n[nH]c(-c2ccc(F)cc2)n1,27.8%
20,CCn1cc(S(=O)(=O)NCC(OC)c2cccc(Cl)c2)cn1 (stereo not given),31.78%
21,CSC1(CNC(=O)NC(C)c2ccc(F)cc2)CCOCC1 (stereo not given),51.43%
22,CC(=O)N1CCN(Cc2ccncc2)CC2(CC(=O)N(C)C2)C1 (stereo not given),3.49%
23,Cc1cccc(NC(=O)[C@@H]2CCCN2CC(=O)Nc2ccccc2)n1,-32.35%
24,CC(=O)NCCN1CCC(c2cccs2)CC1,26.64%
25,CC(=O)N1CCS(=O)(=O)[C@@H]2CCN(CC(C)C)CC[C@@H]21,60%
26,COc1cc(C(C)NCc2ncccc2C)ccc1SC(F)F (stereo not given),-48.24%
27,CN(C)CCNC(=O)[C@H]1C[C@H]2CN(C(=O)NC3CCCC3)C[C@@H]1O2,43.87%

row,SMILES,INHIBITION
1,Cn1cc(Br)c(=O)c(NS(=O)(=O)c2ccc(F)cc2)c1,55.04%
2,Cc1nccn1CCN(C)c1nc(-c2ccc(Cl)cc2)nc2c1CNC2,19.59%
3,COCCNC(=O)C1CN(Cc2ccncc2)Cc2ccnn2C1 (stereo not given),-15.71%
4,O=C(O)C1(n2ccc(-c3ccco3)n2)CCN(Cc2cccnc2)CC1,-30.35%
5,Cc1nc(CNC(=O)NC(C)c2ccc3c(c2)OCCO3)cs1 (stereo not given),21.69%
6,CC(=O)NC1CCCN(C(=O)NCc2cccnc2N(C)C)C1 (stereo not given),20.71%
7,Nc1ncc(-c2cccc(NC(=O)[C@@H]3CCCCN3)c2)cn1,14.95%
8,O=C(NCc1cccnc1)Nc1cc(C(F)(F)F)c[nH]c1=O,-13.92%
9,CC(C)CC(NC(=O)CSc1ccc(F)c(Cl)c1)C(=O)O (stereo not given),14.54%
10,CN(Cc1ccc2c(c1)OCO2)C(=O)NCCc1cnn(C)c1,-0.12%
11,Cc1cnc(N)c(C(=O)C2CCN(C(=O)c3cnc(C)nc3C)CC2)c1,69.08%
12,Cc1cccc(C2CCCN2C(=O)CN(C)S(C)(=O)=O)c1C (stereo not given),-73.81%
13,Cc1noc(C)c1CNC(=O)N(C)C1CCN(c2ccccc2)C1=O (stereo not given),-7.88%
14,Cc1cccc(CN2CCC23CCCNC3)n1 (stereo not given),20.51%
15,COc1ccc(OCCC(=O)N2CCCC2Cn2cccn2)cc1 (stereo not given),-28.79%
16,CC(C)NC(=O)N1C[C@@H]2C[C@H](C(=O)NCc3ccccc3)[C@H](C1)O2,36.17%
17,Cc1ncsc1C(=O)NC1CCN(c2ncccc2C#N)CC1,-4.58%
18,COc1ccc(CCNC(=O)C2CCOC2)c(Cl)c1 (stereo not given),-7.69%
19,CCn1cc(C(=O)N2CCOC(c3nc(-c4cccs4)no3)C2)cn1 (stereo not given),-36.52%
20,CCN1CCOCC2(CCCN(C(=O)c3conc3C)C2)C1 (stereo not given),16.67%
21,CC(C)N1CCCC(Cc2nccnc2Cl)C1 (stereo not given),-47.18%
22,Cc1nc(C2CCCN2CC(=O)N2CCc3ccccc32)no1 (stereo not given),47.93%
23,CCSCc1ccnc(NC(=O)C2CCOC2)c1 (stereo not given),51.27%
24,O=C(c1cscn1)N1CCN2C[C@H](OCc3cccnc3)C[C@H]2C1,50.12%
25,CCn1cnnc1C1CCN(C(=O)COc2ccccc2OC)CC1,-16.51%
26,Fc1cnc(N2C[C@@H]3C[C@@H](c4nc(C5CC5)cs4)O[C@@H]3C2)nc1,3.53%
27,O=C(c1ccncc1F)N1CCc2ncnc(C3CC3)c2CC1,21.67%

row,SMILES,INHIBITION
1,Cc1ccc(OCC2CCCN(CC3CCOCC3)C2)cc1 (stereo not given),60.13%
2,Cc1ccc(CN2CCN(Cc3ccc(N(C)C)nc3)CC2=O)cc1C,61.3%
3,CC(CNC(=O)c1cc(Cl)ccc1F)N1CCCC1 (stereo not given),50.94%
4,CN1CCN(Cc2cn3c(n2)CN(C2CCOCC2)CC3)CC1,20.01%
5,c1ccc(CN2CCC3(CC2)CC(Nc2nccs2)CO3)nc1 (stereo not given),-14.97%
6,CCN(C(=O)NCCc1ccccc1Cl)C(C)CS(C)(=O)=O (stereo not given),34.46%
7,O=C(CC1CCN(c2cccnn2)CC1)NCCO,68.96%
8,CC(C)CC(O)C1CCN(C(=O)c2ccc(C(C)C)[nH]c2=O)CC1 (stereo not given),-25.72%
9,O=C(CCc1cccc(Cl)c1Cl)N1CCOCC1c1ncon1 (stereo not given),58.52%
10,O=C(NCC(O)c1ccc(F)c(F)c1)c1ccccc1F (stereo not given),26.74%
11,CCc1nnc(NC(=O)NCCN(C)C(=O)OC(C)(C)C)s1,-23.06%
12,CN(CCSc1ccccc1)C(=O)c1cn2c(n1)CNCC2,54.29%
13,Cc1ccc(CN(CCCn2ccnc2)Cc2cccs2)s1,32.53%
14,COCC1CN(C(=O)Cc2cccs2)Cc2c1cnn2C (stereo not given),-41.11%
15,CCN1CCC(CC(=O)NCC(O)c2ccc3ccccc3c2)CC1 (stereo not given),52.08%
16,CSCCCn1ccnc1-c1cccc(C#N)c1,55.93%
17,COc1cccc(C(=O)NS(=O)(=O)c2cccc(C#N)c2)c1,-49.9%
18,Cc1nn(C)c(N(C)C)c1CNC(C)COc1cccc(F)c1 (stereo not given),34.83%
19,CCCc1ccc2oc(C(=O)N3CCN(CCOC)CC3)c(C)c2c1,-28.65%
20,O=S(=O)(Cc1c(F)cccc1Cl)NCCCN1CCCCCC1,53.19%
21,O=C(NCc1cc[nH]n1)NCC(O)c1ccc(F)c(F)c1 (stereo not given),-87.87%
22,CC(=O)Nc1ccc2c(c1)CN(C(=O)c1ccco1)CC2,33.08%
23,CCc1nc(CN2CCN(C(C)c3nc(C4CC4)no3)CC2)no1 (stereo not given),13.91%
24,CC(C)Oc1ccc(CSc2nnc(CN3CCCC3=O)o2)cc1,0.63%
25,Cc1noc(C)c1CN1CCN(c2ccnc(-c3ccccc3)n2)CC1,-5.53%
26,COc1ccc(NC(=O)c2ccccc2NCc2ncnn2C)cc1,-25.35%
27,CCCc1cc(C(=O)N(C)Cc2cccc3cnccc23)n(C)n1,19.91%

row,SMILES,INHIBITION
1,CNC(=O)C1(N2CCC[C@H]2C(=O)NC2CCCCC2)CCOCC1,20.87%
2,CN1CCN(C(=O)C2CCN(c3cccnn3)C2)CC1 (stereo not given),33.64%
3,CCc1ccc(S(=O)(=O)N2Cc3c(CN(C)C)nn(C)c3C2)cc1,48.09%
4,CC1c2ncc(COCC3CC3)n2CCN1C(=O)c1ccnn1C (stereo not given),21.67%
5,CCC(CC)c1cc(CNC(=O)N2CCCC(C(=O)NC)C2)on1 (stereo not given),59.8%
6,O=C(NCC(F)F)c1cc(-c2ccccc2)nc2ncnn12,5.88%
7,c1ncc(-c2ccc(C3CNCCO3)nc2)cn1 (stereo not given),27.3%
8,O=C(c1ccsc1)N1CCO[C@@H]2CN(Cc3nccs3)C[C@@H]2C1,41.28%
9,CCN1C(=O)CCC12CCCN(Cc1nccs1)CC2 (stereo not given),-23.02%
10,COc1ccccc1CCNC(=O)N(C)C(C)CS(C)(=O)=O (stereo not given),50.46%
11,Cn1cc(CNC(=O)c2cc3c(s2)CCCCC3)cn1,36.66%
12,COc1nn(C)c2c1CCCN(S(=O)(=O)c1cccc(C)c1)C2,23.43%
13,Cc1noc(C)c1CCC(=O)NC(C)c1nnc2n1CCC2 (stereo not given),20.31%
14,CCS(=O)(=O)CC(C)N(C)C(=O)NCCc1cccc(F)c1F (stereo not given),-4.09%
15,O=C(CC1CC1)N[C@@H]1CN(Cc2ccncc2)C[C@@H]2CCCO[C@@H]21,29.01%
16,Cc1ccc(-c2cc(N)c(=O)n(CC(=O)NCC3CC3)n2)s1,36.17%
17,CNC(=O)c1cccc(CNC(C)c2cc(C)ccc2OC(F)F)c1 (stereo not given),25.55%
18,CCN1CCc2c(sc3c2C(=O)NC(C=Cc2ccccc2)N3)C1 (stereo not given),-18.77%
19,Cc1ccc(CN2CCCC(c3cncc(C)n3)C2)cn1 (stereo not given),-0.15%
20,Cc1ccc([C@@H]2CN(C(=O)c3cc[nH]c3)C[C@H]2NC(=O)C2CC2)cc1,-12.67%
21,CC(CCNC(=O)NCCc1ccc(S(N)(=O)=O)cc1)c1ccccc1 (stereo not given),23.76%
22,NC(=O)C1CCN(C(=O)NCc2ccc3c(c2)OCCO3)CC1,42.17%
23,CCN1CCN(C(=O)C(C)n2cc(Br)cn2)CC1 (stereo not given),1.77%
24,Cc1nc(O)cc(C2CCCN(C(=O)CN(C)c3ccccc3)C2)n1 (stereo not given),-14.36%
